Source: PubChem (National Center for Advancing Translational Sciences (NCATS))
GCN5L2 inh: blocks human GCN5L2 histone acetyltransferase. Q92830. GCN5L2 HAT assay, ThioGlo1 CoA-SH fluorescence. Potency, µM (titrated, usually from 58.9 µM), inactives show at the top dose activity change, negative = inhibition, usual class: inhibitors. 390,000 compounds, 0.21% hits. AID 504327; also: % is scaled to controls: 0 for no effect and ±100 for the full control effect
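qHTS, 1536-well. 20nM enzyme, pH 7.5 HEPES/EDTA/Tween-20 buffer; 15 min compound preinc., RT. Start: 75uM H3(1-25), 70uM AcCoA, 50uM ThioGlo1. Read Ex340/Em540 at t=0 (autofluorescence flag) and t=20 min.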
HEK293 tox: cytotoxicity counter-screen for GLP-1 receptor inverse agonists; HEK293 cAMP-luciferase reporter cells, luminescence, 24 h; Potency, µM (titrated, usually from 38.3 µM), for the others: at the top dose activity change, negative = inhibition, hits mostly inhibitors; 410,000 compounds, 0.13% hits;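 also: loss of luciferase light is scored as toxicity; % is scaled to controls: 0 for no effect and ±100 for the full control effect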
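Here, cytotoxicity is scored as loss of luminescence. The MLSMR collection was tested on cells seeded in medium containing 10% Nu serum, with a 24 hr compound exposure preceded by 12 hours of culture.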
GLP-1R agonist: GLP-1 receptor (human) agonism | P43220 | HEK293 GLP-1R CRE-luciferase, luminescence, 4-6 h; cells express a hypersensitive GLP-1R form | Potency, µM (highest dose often 45.6 µM), inactives show at the top dose activation, hits mostly activators | 380,000 compounds, 0.007% hits; also: % of control where 0% means no effect
RGS4 inh: human RGS4 inhibition; P49798; Transcreener GDP fluorescence polarization, RGS4-accelerated GTP hydrolysis; Potency, µM (doses to about 114 µM), for inactives: top-dose activity change, negative = inhibition, hits mostly inhibitors; 390,000 compounds, 0.039% hits; AID 504845; also: % is scaled to controls: 0 for no effect and ±100 for the full control effect; nearly all actives have a fitted effect of over 75% in size
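MLSMR compounds (23 nl, pin-transferred) preincubated 10 min at room temperature with a 500nM (2x) first reagent, then RGS4 at 900nM (2x) plus Transcreener GDP mix added; fluorescence polarization (620/688 nm) read before and after 90 min at 30 °C.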
PTHR1 ag: PTHR1 (human) receptor agonism. Q03431. HEK293 GP2 PTHR1 cells, GloSensor cAMP luminescence, 1 h. Potency, µM (highest dose often 115 µM), for the others: at the highest dose activation, hits mostly activators. 410,000 compounds, 0.075% hits; also: nearly all actives have a fitted effect of over 55% in size
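HEK-293-derived GP2 cells expressing PTHR1 and a GloSensor cAMP reporter, 3,000/well, plated overnight, given luciferin plus IBMX (each 0.5 mM as added) for 1 h at 37 °C, then compound for 1 h at 37 °C. Luminescence was read after 15 min at room temperature.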
GLP1R inv ag: inverse agonists of human GLP-1 receptor | 410,000 compounds, 1.6% hits | P43220 | Potency, µM (highest dose often 38.3 µM), for the others: top-dose activity change, negative = inhibition, hits mostly inhibitors | HEK293 GLP-1R CRE-luciferase, luminescence, 24 h; GLP-1R form is constitutively active; also: % is scaled to controls: 0 for no effect and ±100 for the full control effect; nearly all actives have a fitted effect of over 55% in size
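Luminescence readout: a drop in cAMP-driven luciferase signal flags inverse agonism at a constitutively active GLP-1R stably expressed in HEK293. Compound exposure lasted 24 hr at 37 deg C, 5% CO2.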
Numbers without * were called inactive; i = inactive; ? = inconclusive; . = not tested or not shown; ! = not confirmed by another sample; [ ] = another dose, or the depositor's remark. Most compounds without a hit are left out; they make up all but 1.8% or so of the library. Calls follow the shape of the dose curve; as a rule, active = well fitted curve in the direction sought with a large enough effect; inconclusive = small, poorly fitted or top-dose-only effect, or another doubt; inactive = no such curve, though single readings can be large; an effect the other way counts as inactive or inconclusive. Potency is read from the fitted curve at half-maximal effect.

SMILES	GCN5L2 inh	HEK293 tox	GLP-1R agonist	RGS4 inh	PTHR1 ag	GLP1R inv ag
O=S(=O)(c1cccc(C(F)(F)F)c1)N1CCC(c2cc(-c3cccc4ccccc34)n[nH]2)CC1	-8%	-3%	2%	?	-7%	8.9µM*
Cc1cc(C(=O)N/N=C/c2cccc(OC(=O)c3cccc(Br)c3)c2)n[nH]1	-4%	-19%	-5%	21%	20%	13%
COc1ccccc1C(=O)NNC(=O)c1cccc(F)c1	-4%	1%	-2%	-6%	-38%	8.9µM*
O=C(CSc1nc2c(sc3ccccc32)c(=O)n1CCO)NCc1ccco1	3%	2%	-10%	17%	-17%	0%
CCCCN(c1ccccc1)S(=O)(=O)c1cccc(C(=O)Nc2c(C)n(C)n(-c3ccccc3)c2=O)c1	.	-7%	-35%	?	-66%	11µM*
c1ccc2oc(C3=NNC(=NC4CC4)SC3)cc2c1	-3%	?	11%	-9%[11.4 µM]	-39%	8.9µM*
O=C(Nc1cc(Cl)cc(Cl)c1)C(c1ccccc1)N1CCCCC1 (stereo not given)	-6%	7%	0%	10%	-9%	2.2µM*
CCc1ccc(Nc2n[n+](-c3ccccc3)c(-c3c(Cl)cccc3Cl)s2)cc1	-3%	7.9µM*	1%	-48%	-39%	?
COc1ccccc1CNc1nc(Nc2ccc(C)cc2C)c2sccc2n1	.	-13%	0%	.	-78%	10µM*
Cn1ncc2c(O/N=C(\N)c3ccc(C(C)(C)C)cc3)ncnc21	2%	10µM*	-2%	-10%	-22%	?
CC12CCC(C(=O)N3CCCc4ccccc43)(CC1=O)C2(C)C (stereo not given)	-9%	3%	-4%	1%	i	0%
COc1cc(OC)cc(-c2noc(-c3csc([C@@H]4O[C@H](CO)[C@H](O)[C@H](O)[C@H]4O)n3)n2)c1	.	?	1%	.	-2%	?
Cc1ccc(-c2ccc(/C=N/c3ncn[nH]3)o2)cc1Cl	-6%	?	-17%	-29%	i	8.9µM*
CCCNC(=S)Nc1cc2oc3ccccc3c2cc1OC	-6%	-15%	-6%	1%	-7%	8.9µM*
Cc1ccccc1N=C1NC(=O)/C(=C/c2cccn2-c2cccc(C(=O)O)c2)S1	-2%	-11%	7%	-15%	-18%	15%
CCCCc1nc(NCCNC(=O)c2ccco2)c(C#N)c2c1CSC(C)(C)C2	-38%	-39%	12%	-49%	i	-2%
O=C(CC1SC(=Nc2ccccc2)N(CCc2c[nH]c3ccccc23)C1=O)Nc1ccccc1F (stereo not given)	-9%	?	6%	-35%	i	6.3µM*
O=C(COc1ccc(Br)cc1CO)Nc1ccc(S(=O)(=O)N2CCCCC2)cc1	-13%	-1%	-3%	-12%	-69%	10µM*
C(=C\c1ccccc1)/CSc1nnc(-c2ccccn2)n1Cc1ccco1	-17%	?	15%	-41%	-9%[57.5 µM]	4µM*
CCn1c(=O)c2[nH]c(SC)nc2n(CC)c1=O	.	29%	18%	.	i	147%
COc1ccc(C)cc1S(=O)(=O)Nc1ccc(F)c(Cl)c1	-20%	-8%	-3%	-24%	i	10µM*
COc1ccc(-n2ncc3c2CC(C)(C)CC3NC(=O)c2cn[nH]c2)cc1 (stereo not given)	-3%	5%	0%	4%	-12%	32%
S=C1NC2(CCCCC2)NN1c1ccccc1	18µM*	-24%	7%	-51%	i	?
O=C(CCl)N=c1sccn1Cc1ccc(Cl)cc1Cl	-6%	?	6%	-29%	-26%	10µM*
CCCCNC(=S)N/N=C/C1=CCC2CC1C2(C)C (stereo not given)	-7%	7%[1.53 µM]	-1%	-15%	-9%	?
SMILES	GCN5L2 inh	HEK293 tox	GLP-1R agonist	RGS4 inh	PTHR1 ag	GLP1R inv ag
CC(C)Cn1cc(C(=O)N2CCN(c3cccc(Cl)c3)CC2)c2c3ccccc3n(C)c2c1=O	-16%	-17%	.	-15%	i	10µM*
Cc1cc(C)cc(C(=O)N(C)[C@H](Cc2ccc(-c3ccccc3)cc2)C(=O)N[C@@H](Cc2c[nH]c3ccccc23)C(=O)O)c1	32µM*!	.	.	-98%[56.9 µM]	.	.
Cc1cc(O)c(C=O)c2c1C(=O)Oc1c(CO)c(O)c3c(c1O2)C(O)OC3=O (stereo not given)	16µM*	-19%	-5%	-125%	i	-26%
CCOc1ccc(CN2CCN(Cc3cccc4c3OCO4)CC2CCO)cc1 (stereo not given)	-1%	-1%	15%	8%	i	?
CC(Oc1ccc(F)cc1)C(=O)Nc1sc2c(c1C(=O)NCc1cccnc1)CCCC2 (stereo not given)	-8%	-24%	1%	-10%	-10%	10µM*
COc1ccc(NC(=O)CCN2CCN(C/C=C/c3ccccc3)CC2)cc1	-22%	-12%	5%	5%	i	-18%
O=C(Nc1ncccc1O)c1ccc(Cl)c(S(=O)(=O)N2CCCC2)c1	.	-4%	-2%	.	-10%	-3%
CN(CCOc1ccc(Cl)cc1)C(=O)C1CCN(C(=O)c2ccc(F)cc2)CC1	-2%	-16%	0%	-14%	i	-23%
CC1=Nc2ccccc2/C1=C/c1sc(=N)n(-c2nccs2)c1O	-6%	?	3%	-22%	i	2.5µM*
Cc1onc(-c2c(Cl)cccc2Cl)c1C(=O)N1CCN(c2ccccc2)CC1	-4%	-29%	-1%	17%	-31%	?
CCCNC(=S)N1CC2(C)CN(C(=O)C(=O)OC)CC(C)(C1)C2=O	-1%	19%	5%	-3%	i	35%
COc1ccc(/C=C/C(=O)N(CC(C)C)CC(C)C)cc1Br	-7%	-2%	16%	-25%	i	11µM*
CNC(=O)c1c(O)c2cccc3c2n(c1=O)CCC3	3%	?	4%	1%	i	1.8µM*
CCOC(=O)C1(Cc2ccccc2C)CCCN(C(=O)c2sccc2C)C1 (stereo not given)	-7%	1%	4%	3%	-10%	10µM*
